# Screening results deposited in PubChem BioAssay by Broad Institute.
# In the library only some 3.2% were active in any assay of this set; here they are far more common.
# DENV2 CPE rescue – inhibitors of DENV2 cytopathic effect. DENV2-infected cells, cytopathic effect rescue, plate reader. CPE inhibition, % at 9.99 µM. 350,000 compounds, 1.7% hits; in the data active means CPE inhibition above about 20%, passing the limit was not always enough; inconclusive means no clear call, values can overlap the other calls; tested in BHK-21 cells;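 further: 0% = median of neutral control wells and 100% = median of positive control wells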
# INS-1E GSIS act – GLuc luminescence reporter in INS-1E cells, primary screen for activators of glucose-dependent secretion of insulin; INS-1E GLuc reporter insulin secretion, 2-3 h; activation, % at 16.6 µM; 370,000 compounds, 0.61% hits;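 active means lowest replicate activation of at least 40%, so every replicate reaches that level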;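 further: 0% = median of neutral control wells and 100% = median of IBMX positive control wells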
# PGC1a acetyl inh – lowers PGC1a acetylation signal in U2OS cells. AlphaScreen anti-acetyl-lysine; with virally co-expressed GCN5 acetyltransferase. inhibition, % at 15.6 µM. 350,000 compounds, 0.17% hits;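 active means every replicate shows inhibition of at least 40%; inconclusive means mean inhibition at least 40% but some replicate below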;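 further: 0% = neutral control wells and 100% = positive control wells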
# ERAP1 HTS inh – blocks human ERAP1 aminopeptidase activity. recombinant ERAP1, Leu-AMC fluorescence, 60 min. inhibition, % at 10.7 µM. AID 652197. 340,000 compounds, 0.15% hits. Q9NZ08;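 active means mean replicate inhibition of at least 30%, or all replicates individually reaching that 30% level; inactive means mean below 30% and not every replicate reaching it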;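 further: 0% = neutral control wells and 100% = L-leucinethiol positive control wells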
# Target sequence (Q9NZ08 whole entry, looked up): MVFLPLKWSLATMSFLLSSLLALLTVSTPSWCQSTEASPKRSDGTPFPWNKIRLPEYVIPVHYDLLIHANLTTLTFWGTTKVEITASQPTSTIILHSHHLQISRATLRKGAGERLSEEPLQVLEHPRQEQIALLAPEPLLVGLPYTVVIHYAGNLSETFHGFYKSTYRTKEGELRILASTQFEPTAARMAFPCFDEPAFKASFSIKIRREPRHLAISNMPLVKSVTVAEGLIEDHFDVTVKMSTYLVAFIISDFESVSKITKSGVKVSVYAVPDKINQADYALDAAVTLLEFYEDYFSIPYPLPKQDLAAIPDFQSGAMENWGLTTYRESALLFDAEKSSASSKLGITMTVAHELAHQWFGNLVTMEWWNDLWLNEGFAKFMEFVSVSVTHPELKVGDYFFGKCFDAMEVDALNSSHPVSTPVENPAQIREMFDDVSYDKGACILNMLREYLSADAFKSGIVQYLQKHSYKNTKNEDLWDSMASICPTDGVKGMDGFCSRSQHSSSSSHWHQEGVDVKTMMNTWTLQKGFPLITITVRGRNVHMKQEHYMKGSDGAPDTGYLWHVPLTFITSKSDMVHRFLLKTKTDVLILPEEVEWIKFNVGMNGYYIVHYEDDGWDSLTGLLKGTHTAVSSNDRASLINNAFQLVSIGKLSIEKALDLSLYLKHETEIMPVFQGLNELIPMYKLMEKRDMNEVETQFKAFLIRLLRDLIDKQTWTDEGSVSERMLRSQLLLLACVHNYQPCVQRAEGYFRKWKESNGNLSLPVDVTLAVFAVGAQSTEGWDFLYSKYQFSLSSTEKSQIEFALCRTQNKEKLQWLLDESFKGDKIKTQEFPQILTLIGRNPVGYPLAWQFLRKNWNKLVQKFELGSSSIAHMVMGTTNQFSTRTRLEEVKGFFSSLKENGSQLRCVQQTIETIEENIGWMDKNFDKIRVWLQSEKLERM
# Ecoli rRNA inh – inhibitors of bacterial rRNA selective over humanized ribosomes; E. coli WT GFP vs humanized-ribosome RFP mutants, fluorescence, 24 h; hits give low values; DMSO median 0, no signal -100; 350,000 compounds, 1.6% hits; GFP signal change (wild-type ribosome), % (concentration not given with the values); AID 720706;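 active means significant combined selectivity score with lowered wild-type GFP, culture density cut under 30%, mutant RFP and density less affected; inactive means any of these conditions unmet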
# CaV13 FRET inh – Disruptors of the CACNA1D IQ motif to Ca2+-dependent inactivation inhibitor domain association, primary screening, Förster resonance energy transfer in intact living …. AID 743397. HEK cells, CFP/YFP FRET ICDI-IQ, plate reader, 10 min; percent FRET-ratio fall versus neutral wells. 340,000 compounds, 0.098% hits. inhibition, % at 12.3 µM;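 active means mean replicate inhibition of at least 30% and at least 1% of replicates passing that level; inconclusive means only one of the two criteria is met; inactive means neither criterion is met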;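 further: 0% = median of the neutral control wells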
# * = called active by the depositor; u = inconclusive; x = no result given.
SMILES,DENV2 CPE rescue,INS-1E GSIS act,PGC1a acetyl inh,ERAP1 HTS inh,Ecoli rRNA inh,CaV13 FRET inh
CN(C)C1(CNC(=O)C2CCN(S(=O)(=O)c3ccccc3C(F)(F)F)CC2)CCCCC1,31*,-18,2,-1,7,-3
CC1(C)CC(=O)C(C=NC2CC(C)(C)NC(C)(C)C2)=C(O)C1,x,44*,-4,x,x,x
CC(=O)NC[C@H]1[C@@H](c2ccc(-c3ccccc3)cc2)[C@@H](CO)N1C(=O)C1CCC1,31*,2,10,-2,-4,x
C[C@H](CO)N1C[C@H](C)[C@H](CN(C)C(=O)C2CCC2)Oc2cc(C#C[C@@H](C)O)ccc2S1(=O)=O,-9,5,-10,-1,-2,x
C[C@H](CO)N1C[C@H](C)[C@@H](CN(C)C(=O)Cc2ccncc2)Oc2cc(C3=CCCC3)ccc2S1(=O)=O,3,-12,13,-2,0,x
C[C@@H]1CCCCO[C@@H](CN(C)C(=O)CCCN(C)C)[C@H](C)CN([C@H](C)CO)C(=O)c2cc(NC(=O)Nc3ccc4c(c3)OCO4)ccc2O1,-3,-12,1,x,3,x
S=C(Nc1ccc(N2CCOCC2)cc1)Nc1ccc2snnc2c1,2,-13,x,0,-20*,-6
C[C@@H]1CN([C@H](C)CO)C(=O)c2cc(NS(C)(=O)=O)ccc2O[C@@H](C)CCCCO[C@@H]1CN(C)S(=O)(=O)c1ccc(F)cc1,19,0,0,-5,-5,x
CCC(Sc1nnc(C)s1)C(=O)Nc1nccs1 (stereo unspecified),x,x,-3,x,x,-4
O=S(=O)(c1ccc(-c2ccccc2)cc1)N1C[C@@H]2N[C@H](C1)C2c1ccc(-c2ccccc2)cc1 (stereo partly specified),1,11,-4,2,1,x
CCCCNC(=O)C1(C)CCN1C(=O)c1cncc(Br)c1 (stereo unspecified),86*,12,x,0,10,-4
C=CCn1c(SCC(=O)NC(N)=O)nnc1-c1cc2c(s1)CCC(CC)C2 (stereo unspecified),21*,x,x,-2,-9,-5
C[C@@H]1CN([C@@H](C)CO)C(=O)c2cc(NS(C)(=O)=O)ccc2O[C@@H](C)CCCCO[C@@H]1CN(C)C(=O)CCCN(C)C,x,x,-3,x,x,x
N=c1c2c(n(Cc3ccc(F)cc3)c3c1CCC3)CCC2,4,6,x,5,-29*,-8
Cc1ccccc1-c1ccccc1[C@@H]1[C@H](C#N)N(C(=O)c2ccccc2)[C@H]1CO,3,-12,-17,0,2,x
CC(=O)c1sc2nsc(SCCN3CCOCC3)c2c1N,1,x,2,15,x,-7
O=C(OCc1cc([N+](=O)[O-])cc2c1OCOC2)c1ccc2ccccc2n1,1,-1,x,4,6,-6
COC(=O)[C@H]1[C@H](CO)[C@H]2Cn3c(ccc(-c4ccncc4)c3=O)[C@H]2N1Cc1ccccc1F,-16,-1,0,30*,-1,x
O=C1CCC(=O)N1CNc1ccc(Oc2ccccc2)cc1,-4,x,1,2,-13*,-7
COC(=O)C[C@H]1CC[C@H]2[C@H](COc3ccc(NC(=O)Nc4ccc(C)cc4)cc3C(=O)N2C)O1,u,-9,4,x,-4,x
O=c1c2c(nc3n1CCCCC3)-c1ccccc1CC21CCCC1,-3,-5,1,0,-36*,-7
C[C@H]1CCCCO[C@H](CN(C)C(=O)Nc2ccc(F)cc2)[C@@H](C)CN([C@@H](C)CO)C(=O)c2cc(NC(=O)c3ccccc3)ccc2O1,-6,-18,-4,-1,-4,x
N#Cc1ccc(-c2ccc([C@@H]3[C@@H]4CN(S(=O)(=O)c5ccc(-c6ccccc6)cc5)C[C@H]3N4)cc2)cc1,2,6,85*,1,6,x
CO[C@@H]1CN(C)C(=O)c2cc(NC(=O)CC(F)(F)F)ccc2OC[C@H](C)N(CC2CC2)C[C@H]1C,7,-3,-13,0,0,x
O=C(C1CCOCC1)N1C[C@H]2[C@@H](c3ccccc31)[C@@H](CO)N2C(=O)c1ccccc1,97*,0,7,4,7,x
O=C(CC(NC(=O)c1ccccc1)c1ccccc1)NCc1ccccc1 (stereo unspecified),10,-1,4,4,4,-6
